Measurements: PubChem BioAssay (NCATS)
Inconclusive results are not listed. A call without a number means that no potency is given here. Active and inactive are the calls of the source. The call rests on the fitted dose curve; in most records, active means well fitted curve in the direction sought with a large enough effect; inconclusive means small, poorly fitted or top-dose-only effect, or another doubt; inactive means no such curve, though single readings can be large; an effect the other way counts as inactive or inconclusive.

What was measured:
[1] = Quantitative highthroughput screen to assess conditional lethalithy of NOMO1 cells grown in RPMI1640 with untreated serum (RPMI+s) (AID 1963876); further: nearly all actives have a fitted effect of over 35% in size
Method in brief: (§1)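 Each medium arm—HPLM with 10% dialyzed FBS, or RPMI1640 with 5 mM glucose and 10% untreated or dialyzed FBS—was screened against an 11-point, 3-fold compound titration for 48 h at 37 °C, with CellTiter-Glo luminescence as endpoint.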

[2] = Quantitative highthroughput screen to assess conditional lethalithy of NOMO1 cells grown in RPMI1640 with dialyzed fetal bovine serum (RPMI+ds) (AID 1963877); further: nearly all actives have a fitted effect of over 30% in size; on viability: series mostly up to about 46 µM
Method in brief: as §1

[3] = Quantitative highthroughput screen to assess conditional lethalithy of NOMO1 cells grown in Human Plasma-Like Medium with dialyzed fetal bovine serum (HPLM+ds) (AID 1963878); further: nearly all actives have a fitted effect of over 35% in size
Method in brief: as §1

[4] = Quantitative highthroughput screen to assess conditional lethalithy of P12 Ichikawa cells grown in Human Plasma-Like Medium with dialyzed fetal bovine serum (HPLM+ds) (AID 1963879); details: Potency: viability; further: nearly all actives have a fitted effect of over 35% in size; on viability: series mostly up to about 46 µM
Method in brief: as §1

[5] = Quantitative highthroughput screen to assess conditional lethalithy of P12 Ichikawa cells grown in RPMI1640 with dialyzed fetal bovine serum (RPMI+ds) (AID 1963880); details: Potency: P12-Ichikawa viability; further: nearly all actives have a fitted effect of over 35% in size
Method in brief: as §1

[6] = Quantitative highthroughput screen to assess conditional lethalithy of P12 Ichikawa cells grown in RPMI1640 with untreated serum (RPMI+s) (AID 1963881); details: Potency: viability; further: nearly all actives have a fitted effect of over 35% in size; on viability: series mostly up to about 46 µM
Method in brief: as §1

[7] = Quantitative highthroughput screen to assess conditional lethalithy of SEM cells grown in Human Plasma-Like Medium with dialyzed fetal bovine serum (HPLM+ds) (AID 1963882); further: nearly all actives have a fitted effect of over 35% in size; on viability: series mostly up to about 46 µM
Method in brief: as §1

[8] = Quantitative highthroughput screen to assess conditional lethalithy of SEM cells grown in RPMI1640 with unreated serum (RPMI+s) (AID 1963883); further: nearly all actives have a fitted effect of over 35% in size
Method in brief: as §1

[9] = Quantitative highthroughput screen to assess conditional lethalithy of SEM cells grown in RPMI1640 with dialyzed fetal bovine serum (RPMI+ds) (AID 1963884); further: nearly all actives have a fitted effect of over 35% in size; on viability: series mostly up to about 46 µM
Method in brief: as §1
Potency means the concentration at half of the fitted maximal effect.

| SMILES | Potency [1] | Potency [2] | Potency [3] | Potency [4] | Potency [5] | Potency [6] | Potency [7] | Potency [8] | Potency [9] |
| --- | --- | --- | --- | --- | --- | --- | --- | --- | --- |
| O=C(C[C@@H]1CC=CCCC(=O)O[C@H](c2ccccc2)CNC1=O)NCc1ccc(Cl)cc1 | inactive | inactive | inactive | inactive | inactive | inactive | inactive | inactive | inactive |
| C[C@H]1[C@H](NC(=O)C(=NOC(C)(C)C(=O)O)c2csc(N)n2)C(=O)N1S(=O)(=O)O | inactive | inactive | inactive | inactive | inactive | inactive | inactive | inactive |  |
| CC(C)c1nc(CN(C)C(=O)N[C@H](C(=O)N[C@@H](Cc2ccccc2)C[C@H](O)[C@H](Cc2ccccc2)NC(=O)OCc2cncs2)C(C)C)cs1 | inactive | inactive | inactive | inactive | inactive | inactive | inactive | inactive | inactive |
| CCN1CCN(C(=O)N[C@H](C(=O)N[C@@H]2C(=O)N3C(C(=O)O)=C(CSc4nnnn4C)CS[C@@H]23)c2ccc(O)cc2)C(=O)C1=O | inactive | inactive | inactive | inactive | inactive | inactive | inactive | inactive | inactive |
| O=C(O)C1=CO[C@@H](O[C@@H]2O[C@H](CO)[C@H](O)[C@H](O)[C@H]2O)[C@@H]2C(CO)=CC[C@H]12 | inactive | inactive | inactive | inactive | inactive | inactive | inactive | inactive |  |
| C[C@H](NCc1ccc2c(c1)nc(NC(=O)c1ccc(-c3cn[nH]c3)s1)n2CCc1ccccc1)C(C)(C)C | 9.35 µM (active) | 6.62 µM (active) | 5.9 µM (active) | 11.8 µM (active) | 11.8 µM (active) | 9.35 µM (active) | 0.469 µM (active) | 0.526 µM (active) | 0.0743 µM (active) |
